From PubChem BioAssay AID2625 (National Center for Advancing Translational Sciences (NCATS), 2010)
Records with an inconclusive call do not appear. Calls of active or inactive are those of the source. Calls follow the shape of the dose curve; as a rule, active = well fitted curve in the direction sought with a large enough effect; inconclusive = small, poorly fitted or top-dose-only effect, or effect the other way, or another doubt; inactive = no such curve, though single readings can be large or run the other way.

These molecules were tested against Pyruvate kinase PKLR (Homo sapiens) (UniProt P30613) (assay: Secondary LDH Assay for Activators of Human Liver Pyruvate Kinase: for Probe SAR). Conditions: purified hPK-L, LDH-coupled NADH fluorescence kinetic; series mostly up to 58.2 µM; activity change, positive = activation: at the top concentration.
From the text: NIH Chemical Genomics Center [NCGC]
Matthew G. Vander Heiden, M.D., Ph.D. [Harvard Medical School, 77 Avenue Louis Pasteur, Boston, MA 02115]
Human pyruvate kinase liver (hPK-L)enzyme was supplied as a highly purified (>95% pure) preparation from Harvard Medical School and a secondary assay was used to evaluate compounds. This assay couples the formation of pyruvate from hPK-R using lactate dehydrogenase (LDH) and NADH. The depletion of NADH is followed in a fluorescent-based kinetic assay that follows the formation of pyruvate to lactate, as catalyzed LDH. Pyruvate kinase substrates, PEP and ADP, were present in the assay at 0.1 mM and 4 mM respectively. In this kinetic assay initial rates were determined by following the fluorescence of NADH depletion.
NCGC Assay Protocol Summary:
Three uL of substrate mix (final concentration, 50 mM Tris-Cl pH 8.0, 200 mM KCl, 15 mM MgCl2, 0.1 mM PEP, 4.0 mM ADP, and 0.2 mM NADH) was dispensed into black-solid 1536 well plates. 23 nL of compounds were delivered by a pin tool and 1 uL of enzyme mix (final concentrations, 10 nM hPK-L and 1 uM of LDH) was added. Plates were immediately placed in ViewLux (Perkin Elmer) and NADH fluorescence was determined at 30 second exposure intervals for between 3 and 6 minutes. Data were normalized to the uninhibited and EC100 activation using known activators such as fructose-bis-phosphate.
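Also: 0% = uninhibited enzyme rate and 100% = full activation by fructose bisphosphate.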

Sequence of Pyruvate kinase PKLR (Homo sapiens) (P30613 whole entry, looked up): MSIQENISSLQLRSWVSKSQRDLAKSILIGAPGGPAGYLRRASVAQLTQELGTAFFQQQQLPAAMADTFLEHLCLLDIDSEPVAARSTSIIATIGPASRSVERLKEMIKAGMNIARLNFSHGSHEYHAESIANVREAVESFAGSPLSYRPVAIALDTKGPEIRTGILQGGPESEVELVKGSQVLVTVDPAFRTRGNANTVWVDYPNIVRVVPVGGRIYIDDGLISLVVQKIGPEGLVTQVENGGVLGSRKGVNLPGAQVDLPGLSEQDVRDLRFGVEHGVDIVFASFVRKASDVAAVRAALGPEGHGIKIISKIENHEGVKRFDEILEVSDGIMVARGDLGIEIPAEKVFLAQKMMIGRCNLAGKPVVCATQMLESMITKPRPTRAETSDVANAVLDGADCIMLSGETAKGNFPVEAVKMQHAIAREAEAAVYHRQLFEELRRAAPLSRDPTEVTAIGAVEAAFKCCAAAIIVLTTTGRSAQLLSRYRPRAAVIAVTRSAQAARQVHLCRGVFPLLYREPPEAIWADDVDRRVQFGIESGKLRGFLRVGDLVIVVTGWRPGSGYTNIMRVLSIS

Activity change, positive = activation, inactive:
Cc1ccc(NS(=O)(=O)c2ccc3c(c2)CCO3)cc1C 7.65%, Cc1ccc(NS(=O)(=O)c2ccc(N3CCCC3=O)cc2)cc1C -2.32%, Cc1ccc(Cl)cc1NS(=O)(=O)c1cc2c(cc1Cl)CCC(=O)N2 14.3%, Cc1ccc(NS(=O)(=O)c2cc3c(cc2-c2cn[nH]c2)NC(=O)CO3)cc1C 8.73%, Cc1ccc(NS(=O)(=O)c2cc3c(cc2-c2ccsc2)NC(=O)CO3)cc1C 9.06%, COc1ccc(NS(=O)(=O)c2ccc3c(c2)CCC(=O)N3)cc1 0.76%, O=C1c2ccccc2C(=O)N1c1ccc(Cl)cc1 -9.95%, COc1ccc(Nc2c(-c3ccc(C)o3)nc3ccccn23)cc1 -3.03%, COc1ccccc1OC1=NS(=O)(=O)c2ccccc21 -2.18%, Cc1ccc(C)c(OC2=NS(=O)(=O)c3ccccc32)c1 -15%, Cc1ccccc1NS(=O)(=O)c1ccc2c(c1)CCC(=O)N2 7.53%, COc1ccccc1N1C(=O)c2ccccc2C1=O 12.7%, Cc1ccc(-c2nc3ccc(Cl)cn3c2Nc2ccccc2)o1 -3.6%, Cc1ccc(NS(=O)(=O)c2cc3c(cc2/C=C/c2ccccc2)NC(=O)CO3)cc1C -5.92%, Cc1ccc(NS(=O)(=O)c2cccc(C(=O)O)c2)cc1C 1.47%, O=C1c2ccccc2C(=O)N1Cc1ccncc1 -2.36%, O=C1CCc2cc(S(=O)(=O)Nc3ccccc3Cl)ccc2N1 -18.1%, Cc1ccc(NS(=O)(=O)c2cc3c(cc2Cl)NC(=O)C3)cc1C -9.33%, Cc1ccc2nc(-c3ccc(C)o3)c(NC3CCCC3)n2c1 -8.15%, Cc1ccc(NS(=O)(=O)c2ccc3c(c2)CCC(=O)N3)cc1F -11.2%, O=C1c2ccccc2C(=O)N1c1ccccn1 -8.63%, Cc1ccc(NS(=O)(=O)c2ccc3c(c2)CC(=O)N3C)cc1C 1.64%, Cc1c(Cl)cccc1NS(=O)(=O)c1cc2c(cc1Cl)CCC(=O)N2 18.1%, O=S1(=O)N=C(Oc2ccc(Cl)cc2)c2ccccc21 -14%, Cc1ccc(NS(=O)(=O)c2ccc(Cl)cc2)cc1C -12.4%, COc1cc(F)c(S(=O)(=O)N2CCCN(S(=O)(=O)c3cccc(N)c3)CC2)c(F)c1 11.1%, Cc1cc(N2C(=O)c3ccccc3C2=O)n[nH]1 -12.1%, O=C1CCc2cc(S(=O)(=O)Nc3cccc(Cl)c3)ccc2N1 -13.6%, Cc1ccc(NS(=O)(=O)c2cc3c(cc2C)OCC(=O)N3)cc1C -4.44%, Cc1ccc(NS(=O)(=O)c2cc3c(cc2-c2ccccc2)NC(=O)CO3)cc1C -14.4%, Cc1cc(NS(=O)(=O)c2ccc3c(c2)CCC(=O)N3)ccc1F -2.89%, O=C1CCc2cc(S(=O)(=O)Nc3ccc(-c4ccccc4)cc3)ccc2N1 7.77%, O=C1c2ccccc2C(=O)N1c1cncc2ccccc12 -15.4%, O=C1c2ccccc2C(=O)N1c1cccnc1 -3.98%, O=C1c2ccccc2C(=O)N1c1cccc2cnccc12 -12.8%, Cc1ccc(-c2nc3cnccn3c2Nc2ccc(C(C)C)cc2)o1 9.88%, O=C1c2ccccc2C(=O)N1Cc1ccccc1 -1.3%, O=C1CCc2cc(S(=O)(=O)Nc3ccc(F)c(Cl)c3)ccc2N1 -3.62%, CCNc1cccc(S(=O)(=O)N2CCCN(S(=O)(=O)c3ccc4c(c3)OCCO4)CC2)c1 24.7%, CNc1cccc(S(=O)(=O)N2CCN(S(=O)(=O)c3ccc4c(c3)OCCO4)CC2)c1 -9.66%
